NPC1 prom act = qHTS Assay for NPC1 Promoter Activators; Huh7 NPC1 promoter luciferase reporter, 24 h; Potency, µM (titrated, usually from 9.22 µM), inactives show at the top dose activation, usual class: activators; 2.4% of 320,000 active; AID 485313, 2010; note: % of control where 0% means no effect; nearly all actives have a fitted effect of over 60% in size
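Huh7 reporter cells (NPC1 promoter driving luciferase) are dosed with compound for 24 h at 37 °C, 5% CO2; luciferase detection reagent is then added and luminescence measured after 10 min at ambient temperature.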
SMN2 splice enh = qHTS Assay for Enhancers of SMN2 Splice Variant Expression; AID 1458, 2008; 2.8% of 210,000 active; Potency, µM (top dose mostly 46.1 µM), inactives show top-dose activity change, positive = activation, hits mostly activators; HEK293 SMN2-luciferase splicing reporter, luminescence, 30-36 h; note: % of control where 0% means no effect; nearly all actives have a fitted effect of over 55% in size
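HEK293 cells carry an SMN2 […]–luciferase reporter in which exon 7 inclusion puts luciferase in frame. Cells were plated 10-12 h before compound addition, then incubated 30-36 h at 37C. ONE-Glo luminescence was read; sodium butyrate at 4.5 mM final served as control.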
Rab9 prom act = qHTS Assay for Rab9 Promoter Activators; Potency, µM (series often up to 9.22 µM), for the others: at the top dose activation, negative = inhibition, usual class: activators; 2.8% of 320,000 active; Huh7 Rab9 promoter-luciferase reporter, luminescence, 24 h; note: % of control where 0% means no effect; nearly all actives have a fitted effect of over 60% in size
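Luminescence from Amplite-detected luciferase (10 minutes, ambient) reports Rab9 promoter activation. Before that, stable Rab9-luciferase Huh7 cells (1500/well, reduced-serum OP-MEM I plus 10% FBS) were exposed to compound for 24 hours at 37C.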
ELG1 genotoxic = qHTS screen for small molecules that induce genotoxicity in human embryonic kidney (HEK293T) cells expressing luciferase-tagged ELG1. HEK293T ELG1-luciferase reporter, luminescence, 16 h. Potency, µM (series often up to 46 µM), inactives show at the top dose activity change, positive = activation, usual class: activators. 1.3% of 330,000 active; note: % of control where 0% means no effect; nearly all actives have a fitted effect of over 60% in size
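Reporter readout depends on ELG1 protein level, which increases with genetic stress. After 16 hr compound exposure at 37 °C, luciferase activity was quantified using ONE-Glo.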
FLuc counter = qHTS profiling assay for firefly luciferase inhibitor/activator using purifed enzyme and Km concentrations of substrates (counterscreen for miR-21 project) | AID 588342, 2011 | Potency, µM (titrated, usually from 57.5 µM), for the others: at the top dose activity change, negative = inhibition, usual class: inhibitors | Luciferin 4-monooxygenase (Photinus pyralis), P08659 | 6.9% of 360,000 active | purified FLuc, Km substrates, luminescence inhibition;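 note: plate controls were vehicle for no effect and reference inhibitor for full effect; nearly all actives have a fitted effect of over 55% in size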
Target sequence (P08659 whole entry, looked up): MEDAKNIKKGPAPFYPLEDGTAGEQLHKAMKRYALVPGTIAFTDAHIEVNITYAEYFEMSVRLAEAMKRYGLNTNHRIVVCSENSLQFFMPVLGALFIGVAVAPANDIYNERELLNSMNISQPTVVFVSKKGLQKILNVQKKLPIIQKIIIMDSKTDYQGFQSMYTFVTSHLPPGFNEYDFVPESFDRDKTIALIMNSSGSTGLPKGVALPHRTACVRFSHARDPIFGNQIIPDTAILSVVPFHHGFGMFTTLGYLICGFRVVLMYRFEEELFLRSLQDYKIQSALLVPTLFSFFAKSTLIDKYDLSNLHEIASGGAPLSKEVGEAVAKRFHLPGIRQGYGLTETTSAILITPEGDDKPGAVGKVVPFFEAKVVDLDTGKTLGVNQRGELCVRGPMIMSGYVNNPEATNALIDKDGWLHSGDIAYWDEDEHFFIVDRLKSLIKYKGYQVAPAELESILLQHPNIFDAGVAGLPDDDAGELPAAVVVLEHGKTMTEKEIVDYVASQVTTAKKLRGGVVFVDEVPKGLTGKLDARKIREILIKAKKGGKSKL
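Purified P. pyralis luciferase, 10 nM final, with Km-level 10 uM D-luciferin and 10 uM ATP in 50 mM Tris acetate pH 7.5, 10 mM Mg acetate, 0.01% Tween-20, 0.05% BSA; 6-point qHTS titration about 60 µM downward; luminescence read.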
* = called active by the depositor; ? = inconclusive; · = not tested or not shown; [ ] = another dose, or the depositor's remark. Most compounds without a hit are left out; they make up all but 7.4% or so of the library. Calls come from the whole dose curve; as a rule, active = well fitted curve in the direction sought with a large enough effect; inconclusive = small, poorly fitted or top-dose-only effect, or another doubt; inactive = no such curve, though single readings can be large; an effect the other way counts as inactive or inconclusive. Potency is the fitted concentration of half-maximal effect.

SMILES	NPC1 prom act	SMN2 splice enh	Rab9 prom act	ELG1 genotoxic	FLuc counter
O=C(CCS(=O)(=O)c1cc2c(cc1Cl)NC(=O)CO2)NCCc1ccc(Cl)cc1	·	·	·	·	0.9%
Clc1ccc(/C=N/Nc2nc(Cl)nc3ccccc23)cc1	2.8%	28.8%	14.7%	?	13.5µM*
C=CCc1c(C)nc2c(-c3ccccc3)cnn2c1N1CCOCC1	2.82µM*	·	1.58µM*	10.3µM*	2.39µM*
O=C(NCCc1ccc2c(c1)OCCO2)c1ccccc1F	?	-9.1%	29.2%	15.9%	?
Cc1cccc(N=C2NN=C(c3ccccc3F)CS2)c1C	?	26.4%	?	17.5%	19µM*
CCOC(=O)C1CCN(C(=O)CSCc2nc(-c3ccc(OCC)cc3)oc2C)CC1	-2.7%	-79.2%	-11.2%	20.6µM*	?
CCCCN(CC)CCCNC(=O)c1nn(-c2ccc(OC)cc2)c(=O)c2c1c1ccccc1n2C	·	6.6%	·	·	0.4%
Clc1ccc(/C=N/Nc2nnc(Cl)c3ccccc23)cc1	?	11.2µM*	?	?	?
N#Cc1ccc(CN2CCC3(CC2)CCN(S(=O)(=O)c2ccccc2)CC3)cc1	·	-71.5%	·	·	·
CCCCc1nnc(NC(=O)CC(=O)Nc2ccccc2C(=O)O)s1	9.6%	-13.5%	-0.9%	1.8%	16.9µM*
COc1ccc(-c2noc(CC(=O)Nc3cc(OC)ccc3OC)n2)cc1	·	·	·	·	-13.2%
CCOCC(=O)Nc1ccc(-c2cn3c(C)csc3n2)cc1	·	·	·	·	16.9µM*
Cc1cc(C(=O)CSc2nnc(-c3ccc4c(c3)OCO4)o2)c(C)n1-c1ccc(F)cc1	-1.1%	-64.7%	-6.1%	1.7%	-11.1%
CN1CCN(c2ccc(NC(=O)c3ccccc3Br)cc2)CC1	?	?	?	14.6µM*	?
COc1ccc2nc(SCC(=O)c3ccco3)[nH]c2c1	2.24µM*	?	1.78µM*	?	5.36µM*
C=CCn1c(C)cc(C(=O)COC(=O)CNC(=O)c2ccccc2)c1C	-0.9%	-23.1%	-5.6%	13.6%	13.5µM*
CN1C(=O)C(Cc2c[nH]c3ccccc23)NC1=S (stereo not given)	·	12.6µM*	·	·	·
CC(/C=N/NC(=O)c1ccccc1F)=C\c1ccccc1	1.12µM*	·	1.12µM*	?	3.38µM*
CCCNC(=O)c1ccc(S(=O)(=O)c2ccc(OC)cc2)c([N+](=O)[O-])c1	-3.4%	·	-5.5%	-10.1%	-0.8%
O=C(CSc1nnc(-c2ccc(C(F)(F)F)cn2)o1)Nc1cccc(Cl)c1	3.16µM*	·	?	?	·
CCC(=O)N1C2=C(c3ccccc3[C@@H]1CC(=O)Nc1ccc3ccccc3c1)[C@@H]1C(=O)N(c3ccccc3)C(=O)[C@@H]1[C@H](C)C2	·	-2.4%[9.22 µM]	·	·	·
CCC(=O)c1ccc2ncccc2c1	-3.0%	23.6%	1.8%	7.0%	?
Cc1ccc(CNC(=O)C2CCN(c3nc4ccc(C)cc4[nH]3)CC2)cc1	·	·	·	·	-11.3%
Cc1cccc(N2CCN(S(=O)(=O)c3ccc(-c4cnc(C5CC5)o4)cc3)CC2)c1C	·	·	·	·	-2.8%
O=C(NCCc1ccc(F)cc1)Nc1ccc2c(c1)OCO2	?	·	2.82µM*	13.5%	?
SMILES	NPC1 prom act	SMN2 splice enh	Rab9 prom act	ELG1 genotoxic	FLuc counter
COc1ccc(NC(=O)c2cccc(Oc3ccccc3)c2)cn1	-12.4%	·	10.4%	9.9%	19µM*
COc1ccc2oc(C(=O)Nc3cccc(S(=O)(=O)N4CCOCC4)c3)c(C)c2c1	1.8%	·	0.9%	-5.5%	6.01µM*
O=C(O)Cc1ccc2oc(-c3cccnc3)nc2c1	2.7%	23.8%	22.3%	4.9%	?
O=C(Nc1ccc2c(c1)OCO2)c1c(F)c(F)c(F)c(F)c1F	0.7%	31.0%	14.9%	-5.3%	1.3%[2.3 µM]
CCOc1ccccc1C(=O)N1CCc2cc(OC)c(OC)cc2C1COc1ccc2c(C)cc(=O)oc2c1 (stereo not given)	·	-3.7%	·	·	-5.4%
COc1ccc(CNc2ncnc3c2[nH]c2cc(OC)c(OC)cc23)cc1	-2.9%	·	-3.8%	10.4%	23.9µM*
O=C(CN1C(=O)NC(Cc2c[nH]c3ccccc23)C1=O)Nc1ccc(F)cc1F (stereo not given)	·	·	·	1.4%	·
CC1(C)C[C@](C)(C(=O)c2ccccc2)C=C1c1ccccc1	·	-4.8%	·	·	·
Cc1cc(N2CCCCC2)n2ncc(-c3ccc(Cl)cc3)c2n1	3.98µM*	-15.0%	2.82µM*	2.06µM*	2.39µM*
CCOC(=O)/C(C#N)=C\c1ccc(N2CCN(C)CC2)cc1	-0.8%	0.6%	-2.5%	4.0%	12µM*
O=C(OCc1ccc(Cl)c(Cl)c1)c1ccc[nH]1	?	·	?	?	23.9µM*
O=C(NC1CCCCC1)[C@H](O)[C@@H](O)C(=O)NC1CCCCC1	-0.6%	8.1%	-5.5%	0.6%	6.6%
Clc1ccc(-c2nc3ccccn3c2CN2CCCCC2)cc1	0.8%	-4.7%	10.9%	9.7%	?
Cc1nnc(SCc2ccc(F)cc2Cl)s1	3.55µM*	?	?	?	23.9µM*
O=C(O)c1ccccc1-c1cn2cc(Cl)ccc2n1	17.6%	18.5%	?	-4.4%	7.57µM*
Cc1ccccc1/C=N/Nc1ccc(Cl)nn1	11.2%	-2.0%	15.7%	-0.3%	-6.9%
COc1ccc(N(C)C(=O)c2cc3c(s2)-c2ccccc2OC3)cc1	·	-23.6%	·	·	?
Cc1ccc(-c2ccc(CCC(=O)O)o2)cc1	3.5%	?	18.9%	10.5%	10.7µM*
CCn1c(C(=O)NCc2ccccc2Br)cc2oc3ccccc3c21	·	4.47µM*	·	·	-10.0%
O=C(Nc1cccnc1)c1cccc(-c2cc3ccccc3oc2=O)c1	17.6%	19.8%	-4.3%[1.84 µM]	11.8%	?
COc1ccc(OC)c(C(=O)COC(=O)c2cccnc2Cl)c1	-5.3%	4.7%	6.3%	1.0%	?
O/N=C1\CCCc2ccccc21	5.3%	·	11.3%	-0.3%	1.8%
COc1cccc(-n2c(SCC(=O)Nc3cccc(Cl)c3)nc3c(oc4ccccc43)c2=O)c1	·	-4.8%	·	·	0.7%
COc1ccc(C(=O)O/N=C(\C)c2nccs2)cc1	-2.1%	·	15.0%	1.3%	0.477µM*
COc1ccc(-c2nc(N/N=C(\C)c3ccc(O)cc3)c3ccccc3n2)cc1	-3.2%	·	3.6%	-9.2%	1.69µM*
Cc1ccc(C(=O)NCCc2c[nH]c3ccccc23)s1	3.55µM*	·	3.16µM*	?	12µM*
O=c1[nH]c2ccccc2cc1-c1nnn(-c2ccc(F)cc2)n1	3.55µM*	·	2.51µM*	?	1.9µM*
CN(C)Cc1ccccc1-c1ccc2ncnc(N3CCOCC3)c2c1	·	-0.4%	·	·	·
Cc1ccc(/C(N)=N/OC(=O)CSc2ccccc2)cc1	2.51µM*	11.2µM*	3.55µM*	?	1.69µM*

Screens (PubChem)
